High-throughput results as filed in PubChem.
The list is not random: actives were taken first. Their share in the collection is about 2.6%.
HepG2 tox: HepG2 cytotoxicity, counter-screen for TGF-b inhibitors; 410,000 compounds, 0.76% hits; HepG2 CAGA-GFP viability, ATP luminescence, 18 h; Potency, µM (top dose mostly 46.1 µM), inactives show at the highest dose activity change, negative = cytotoxicity, actives largely listed as cytotoxic; also: potency is read from the fitted curve at half-maximal effect
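HepG2 CAGA-GFP cells (1000/well, DMEM with 1% FBS) received compound, then TGF-beta at 500 pg/mL final, and were incubated 18 hours at 37 degrees C. Viability was read by CellTiter-Glo luminescence. Media-only wells were set as complete cell-killing and DMSO as no toxicity.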
Giardia killer: Giardia lamblia killing | 340,000 compounds, 0.15% hits | AID 540267 | Giardia lamblia trophozoite viability | activity change, % at 7.66 µM, hits read low; in the data active = activity change below about -80%; inconclusive = between about -30% and that limit;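 also: parasites exposed to compound for two days anaerobically before the ATP read; % is scaled to controls: 0 for no effect and ±100 for the full control effect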
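Giardia trophozoites, 100 cells per well, were exposed to compounds for 48 hrs at 37 deg C under anaerobic conditions; viability was then read as ATP content by bioluminescence after 15-30 min at room temperature.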
ATXN2 expr inh: reduces ATXN2 reporter expression in HEK-293 cells; 360,000 compounds, 0.72% hits; Potency, µM (doses to about 57 µM), for the others: at the highest dose activity change, negative = inhibition, usual class: inhibitors; AID 1745845; HEK-293 ATXN2-luciferase reporter, luminescence, 24 h; also: potency is read from the fitted curve at half-maximal effect; % is scaled to controls: 0 for no effect and ±100 for the full control effect; nearly all actives have a fitted effect of over 55% in size
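qHTS (up to 57 uM final) was run with 24 h compound exposure of reporter cells at 37 °C. Each well was multiplexed: SteadyGlo luminescence measured ATXN2-luciferase expression after a fluorogenic Gly-Phe-AFC viability readout (25 uM final).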
TGFb SMAD3 inh: inhibitors of TGF-b signaling; 410,000 compounds, 1.2% hits; HepG2 CAGA-GFP TGF-b/SMAD3 reporter, GFP fluorescence, 18 h; TGF-beta stimulated, 500 pg/mL final; Potency, µM (top dose mostly 46.1 µM), inactives show at the highest dose activity, negative = inhibition, usual class: inhibitors; AID 588855; also: potency is read from the fitted curve at half-maximal effect; % is scaled to controls: 0 for no effect and ±100 for the full control effect; nearly all actives have a fitted effect of over 65% in size
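HEPG2 CAGA-GFP, 1000 cells/well; 2 h settle, 37 C; cpd via pin tool; TGF-b 500 pg/mL final; 18 h, 37 C; GFP imaging ex488/em500-530; %Activity normalised to -TGF-b and +DMSO controls; CRC fit, curve class.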
ATXN viability: cell viability loss in ATXN counter-screen; S2 cells (HEK-293 line with an ATXN2-luciferase reporter) viability, CellTiter-Fluor protease fluorescence, 24 h; Potency, µM (doses to about 56.7 µM), most hits filed as cytotoxic; 400,000 compounds, 0.49% hits; also: potency is read from the fitted curve at half-maximal effect; nearly all actives have a fitted effect of over 40% in size
uPA surface inh: inhibitors of cell surface uPA generation; AID 540303; 330,000 compounds, 0.31% hits; cell surface uPA generation assay, qHTS; Potency, µM (titrated, usually from 38.3 µM), without a hit: top-dose activity change, negative = inhibition, actives largely listed as inhibitors; active = well fitted inhibition curve with a large enough effect; inconclusive = small, poorly fitted or top-dose-only effect; inactive = no such curve, though single readings can be large or run the other way; tested in mouse RAW 264.7 cells; also: potency is read from the fitted curve at half-maximal effect; % is scaled to controls: 0 for no effect and ±100 for the full control effect; nearly all actives have a fitted effect of over 55% in size
An asterisk follows results filed as active; i = inactive; ? = inconclusive; . = not tested or not shown; ! = a repeat was not active; [ ] = remark or other dose. Unless noted, calls follow the shape of the dose curve; as a rule, active = well fitted curve in the direction sought with a large enough effect; inconclusive = small, poorly fitted or top-dose-only effect, or another doubt; inactive = no such curve, though single readings can be large; an effect the other way counts as inactive or inconclusive.

SMILES	HepG2 tox	Giardia killer	ATXN2 expr inh	TGFb SMAD3 inh	ATXN viability	uPA surface inh
CCc1nc2ccc(C(=O)Nc3ccc(OC)c(OC)c3)cn2c1N(C)Cc1ccc(OC)cc1	-28.2%	.	?	0.3%	?	.
Cc1c(C)c2cccnc2c2ncccc12	-35.0%	9.3	?	10µM*	?	?
COc1cc(C(CCN2CCCC2)c2c(OC)cc(OC)c3c(C)cc(=O)oc23)cc(OC)c1OC (stereo not given)	-0.5%	5.6	10.4%	2.9%	?	5.5%
O=C(NCCCNc1nc(Nc2cccc(NC(=O)N3CCCC3)c2)ncc1I)c1cccs1	.	.	13.7µM*	.	.	.
Cc1cccc(NC(=O)c2nc(S(C)(=O)=O)ncc2Cl)c1	20µM*	.	?	7.94µM*	?	.
O=C(COc1ccc(F)cc1)Nc1nnc(S(=O)(=O)N2CCc3ccccc32)s1	-29.3%	.	-4.6%	12.6µM*	i	.
COc1ccccc1N1CCN(CC(O)COc2cc(OC)c(OC)c(OC)c2)CC1 (stereo not given)	.	.	-4.2%	.	i	.
CCC(=O)NC(c1cccs1)c1cc(Cl)c2cccnc2c1O (stereo not given)	16.6%	-1.9	.	?	i	7.08µM*
CCN1CCC(N(Cc2ccc3c(c2)OCO3)C(=O)Nc2ccccc2OC)CC1	-26.3%	.	-16.7%	1.5%	i	.
CCOC(=O)[C@@H]1[C@H]2COc3ccc(Br)cc3[C@@H]2N2C(=O)N(c3ccc(Br)cc3)C(=O)[C@]12C	0.8%	3.5	-1.9%	7.08µM*	i	14.4%
Cn1nnnc1N=N/C(=N/Nc1ccccc1)c1ccccc1	-36.4%	?	2.51µM*	-8.5%	8.91µM*	-13.7%
CN(C)c1ccc(-c2csc(C(O)(c3ccccc3)C(F)(F)F)n2)cc1 (stereo not given)	15.8µM*	.	13.5%	?	i	.
Brc1cc2c(cc1Br)OCCOCCOCCOCCO2	-1.1%	-15.8	-18.5%	-16.6%	i	-0.5%
COc1cccc(C(=O)N2CCCC(c3nc(SCCN4CCOCC4)ncc3C)C2)c1 (stereo not given)	.	.	.	.	i	.
CCCCCc1cc(=O)oc2c(C(CCN3CCCC3)c3ccc(N(C)C)cc3)c(OC)cc(OC)c12 (stereo not given)	12.6µM*	10.6	?	?	31.6µM*	?
CN(C)CCCNc1nc2cc(-c3ccc(F)cc3)sc2c(=O)n1C	-84.5%	.	20µM*	?	?	.
CN1CC[C@H](c2c(O)cc(O)c3c(=O)cc(-c4ccccc4Cl)oc23)[C@@H](O)C1	-2.8%	5.5	.	0.224µM*	.	.
Cc1ccc(Cl)cc1N1CCN(S(=O)(=O)c2ccc3[nH]c4c(c3c2)CCCCC4)CC1	-29.3%	.	-1.3%	-28.4%	i	.
COCCN1C(=O)c2[nH]nc(-c3ccccc3O)c2C1c1ccc(OCc2ccccc2)c(OC)c1 (stereo not given)	-73.1%	22.6	.	?	.	.
Cc1ccccc1OCC(=O)N1N=C(C(F)(F)F)CC1(O)C(C)(C)C (stereo not given)	11.2µM*	-4.4	-25.6%	?	i	3.2%
COC(=O)c1ccccc1NC(=O)Cc1nc(-c2ccc(OC)cc2)no1	17.8µM*	.	.	?	.	.
COc1nn(-c2ccccc2)c(=O)c(Cl)c1Cl	14.1µM*	0.6	?	14.1µM*	?	26.1%
Cc1ccc(S(=O)(=O)NC2=C(N3CCN(Cc4ccccc4)CC3)C(=O)c3ccccc3C2=O)cc1	-17.5%	-4.9	4.5%	-1.1%	i	-6.2%
CCC(O)CNC(=O)c1cnn(-c2ncc3c(n2)-c2ccccc2CCC3)c1C1CC1 (stereo not given)	.	.	.	.	i	.
CCOC(=O)C1(C)CCCCCN1C(=O)/C=C/c1ccccc1 (stereo not given)	1µM*	.	-7.3%	16.9%	i	.
SMILES	HepG2 tox	Giardia killer	ATXN2 expr inh	TGFb SMAD3 inh	ATXN viability	uPA surface inh
O=c1c2ccccc2sn1-c1ccc(S(=O)(=O)N2CCOCC2)cc1	-20.0%	-14.6	.	-26.0%	.	.
S=C(NCCCN(Cc1ccc(Cl)cc1)c1ccc(Br)cn1)NCc1ccc2nc[nH]c2c1	-5.1%	13.2	.	?	.	.
CCCOc1ccc(-c2cn3ccccc3n2)cc1	-61.1%	?	-23.7%	-28.9%	i	?
CC(C)CC(N)c1csc(NC(=O)Nc2ccccc2C(C)C)n1 (stereo not given)	-98.2%	.	?	?	?	.
Cc1c(Cl)cccc1-c1ccc(/C=C(\C#N)c2nc3ccccc3[nH]2)o1	7.94µM*	.	7.9%	6.31µM*	.	.
CCCS(=O)(=O)c1nnnn1-c1cccc(OC)c1	17.8µM*	-8.0	?	?	.	?
Cc1cc(C(=O)NCC2CCC3(CCN(Cc4ccc(F)cc4)CC3)O2)n(C)n1 (stereo not given)	.	.	.	.	i	.
COc1cc(=O)n2c(c1C(=O)NC(C)c1ccco1)CCN(C(=O)c1[nH]c(C)cc1C)CC2 (stereo not given)	.	.	.	.	i	.
COCCOC(=O)c1[nH]c2c(c1C)C(=O)CC(c1ccco1)C2 (stereo not given)	-14.8%	6.5	9.8%	?	?	1µM*
COc1cc(CC2C(=O)OCC2C(=O)c2ccc3c(c2)OCO3)cc(OC)c1OC (stereo not given)	2.6%	18.1	3.1%	-1.8%	?	-0.1%
O=C(/C=C/c1ccc([N+](=O)[O-])cc1)NCc1ccccn1	-15.3%	-0.5	2.7%	1.7%	i	-1.8%
N#CC(C#N)=C1SC(=Nc2ccccc2)C(=Nc2ccccc2)N1c1ccccc1	10.9%	5.7	26.7µM*	-3.5%	26.7µM*	0.5%
Cc1cccc(Oc2nc(-c3ccccn3)nc3ccccc23)c1	11.2µM*	-6.3	-8.0%	?	?	0.6%
O=C(Cn1cc(S(=O)(=O)Cc2ccccc2F)c2ccccc21)Nc1ccc(F)c(Cl)c1	-61.6%	.	.	?	.	.
CCc1ccc(CNc2ccc(O)cc2)cc1	12.6µM*	2.9	-12.0%	8.91µM*	i	-1.6%
Cn1c(SCc2ccccc2)nc(N)c(N=O)c1=O	10µM*	8.2	.	?	?	3.55µM*
Clc1cc2cccnc2c2ncccc12	-40.9%	-11.9	-31.8%	?	?	-1.1%
CC(=O)Nc1ccc(Nc2nc(Nc3ccc(Cl)cc3)nc(N3CCOCC3)n2)cc1	-26.1%	-11.4	.	12.2%	.	.
Cc1ccc2c(c1)S/C(=C/c1ccc[n+](C)c1)N2CCO	-10.5%	-9.3	-14.8%[11.3 µM]	-26.0%	?	-0.6%
NC(=O)C1CCN(C2=C(NS(=O)(=O)c3ccc(Cl)cc3)C(=O)c3ccccc3C2=O)CC1	-109.8%	4.5	.	11.2µM*	?	-10.6%
